TDP1 cell CPT – growth inhibition of DT40 Tdp1-/-;hTDP1 cells with camptothecin (screen for TDP1 inhibitors); chicken DT40 Tdp1-/-;hTDP1 cells + 20 nM CPT, ATP luminescence, 48 h; Potency, µM (series often up to 46.2 µM), inactives show top-dose activity change, negative = growth inhibition, most hits filed as inhibitors; 420,000 tested, 12% active; AID 686979; further: nearly all actives have a fitted effect of over 55% in size
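Chicken DT40 Tdp1-/- cells complemented with human TDP1, 400 cells/well, exposed to compounds plus 20 nM camptothecin for at least 48 h at 37 C; viability read as ATP content by CellTiter-Glo luminescence.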
HT1080NT lethal – kills 2HG-producing HT-1080-NT fibrosarcoma cells; HT-1080-NT fibrosarcoma viability, CellTiter-Glo ATP luminescence, 48 h; Potency, µM (doses to about 46.1 µM), without a hit: at the top dose activity, negative = less viability, hits mostly cytotoxic; 360,000 tested, 1.6% active; AID 686970;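 further: NT is the 2HG producing partner of a matched IDH1 knockdown line; 0% = DMSO-treated cells and -100% = media-only wells without cells; nearly all actives have a fitted effect of over 55% in size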
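Viability of the 2HG-overproducing fibrosarcoma line after 48 hours of compound exposure at 37 degrees C was determined by luminescence with CellTiter-Glo, and concentration-effect curves were then fitted and categorized.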
KB-3-1 tox – kills parental KB-3-1 adenocarcinoma cells; KB-3-1 viability, CellTiter-Glo ATP luminescence, 72 h; Potency, µM (series often up to 46.1 µM), most hits filed as cytotoxic; 400,000 tested, 1.4% active; further: nearly all actives have a fitted effect of over 60% in size
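Cytotoxicity measured as CellTiter-Glo luminescence after 72 h at 37 C. Compound titrations were pinned onto drug-naive KB-3-1 parental adenocarcinoma cells grown in DMEM with 10% FBS, and normalized data fitted to concentration-response curves.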
DT40 TDP1 no CPT – qHTS for Inhibitors of human tyrosyl-DNA phosphodiesterase 1 (TDP1): qHTS in cells in absence of CPT | DT40 Tdp1-/- hTDP1 cells, no CPT, ATP luminescence, 48 h | Potency, µM (series often up to 46.2 µM), without a hit: at the top dose activity change, negative = growth inhibition, actives largely listed as inhibitors | 420,000 tested, 15% active | AID 686978, 2013; further: nearly all actives have a fitted effect of over 55% in size
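Readout: luminescence from CellTiter-Glo after 30 min in the dark at RT. Cells: DT40 Tdp1-/- with stable hTDP1, 400/well. Exposure: compounds alone, ≥48 hr, 37 °C.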
HT1080 IDH1KD tx – HT-1080 IDH1 knockdown cell toxicity (counter line); HT-1080 IDH1 knockdown viability, ATP luminescence, 48 h; Potency, µM (highest dose often 46.1 µM), without a hit: top-dose activity, negative = toxicity, usual class: cytotoxic; 360,000 tested, 2% active; AID 686971;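 further: 0% = DMSO wells and -100% = cell-free medium wells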
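Using the IDH1-knockdown HT-1080 line run in the same batch and compound series as the NT line, viability after 48 h at 37 °C was determined by CellTiter-Glo luminescence and expressed as % activity.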
KB-V1 cytotox – kills drug-selected multidrug resistant KB-V1 cells. 400,000 tested, 3.4% active. Potency, µM (titrated, usually from 46.1 µM), hits mostly cytotoxic. AID 1347076. KB-V1 MDR cells viability, CellTiter-Glo, 72 h; further: nearly all actives have a fitted effect of over 60% in size
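Luminescent ATP read-out (CellTiter-Glo, 10 min) measures survival of drug-selected KB-V1 MDR cells after 72 h, 37 degrees C compound exposure. Medium: phenol-red-free DMEM, 10% FBS. Values from fitted concentration-response curves.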
The depositor's hits bear a star; [ ] = another dose, or the depositor's remark. Only some compounds are listed: those with a hit (about 19% of all), similar ones and a draw of the others. The call rests on the fitted dose curve; in most records, active means well fitted curve in the direction sought with a large enough effect; inconclusive means small, poorly fitted or top-dose-only effect, or another doubt; inactive means no such curve, though single readings can be large; an effect the other way counts as inactive or inconclusive. Unless noted, on the % scale 0 is the no-effect control and ±100 the full control effect; potency means the concentration at half of the fitted maximal effect.

Results for Cc1cc(C)cc(NC2=CC(c3cccc(F)c3)N(c3cc(C)cc(C)c3)C2=O)c1 (configuration not stated) ?
TDP1 cell CPT: inconclusive; KB-3-1 tox: inactive; DT40 TDP1 no CPT: inconclusive; KB-V1 cytotox: inactive

How did Cc1ccc(-c2noc(CN(C3CCCCC3)S(=O)(=O)c3ccc(F)cc3)n2)cc1 do in these assays?
TDP1 cell CPT: inconclusive; DT40 TDP1 no CPT: 18.4µM*

Results for COc1cc2c(cc1OC)C(COc1ccc3c(C)cc(=O)oc3c1)N(C(=O)Cc1ccccc1)CC2 (configuration not stated) ?
TDP1 cell CPT: inconclusive; KB-3-1 tox: inactive; DT40 TDP1 no CPT: inconclusive; KB-V1 cytotox: inactive

How did CC12CCC(CC1O)C2C(=O)O (configuration not stated) do in these assays?
TDP1 cell CPT: 6.9%; HT1080NT lethal: 5.7%; KB-3-1 tox: inactive; DT40 TDP1 no CPT: -4.1%; HT1080 IDH1KD tx: 7.1%; KB-V1 cytotox: inactive

What do the screens show for `O=C(C[C@@H]1C[C@H]2c3cc(NC(=O)c4cccnc4)ccc3O[C@H]2[C@H](CO)O1)NCc1ccc(Oc2ccccc2)cc1`?
TDP1 cell CPT: 13µM*; HT1080NT lethal: inconclusive; KB-3-1 tox: 18.4µM*; DT40 TDP1 no CPT: 5.8µM*; HT1080 IDH1KD tx: inconclusive; KB-V1 cytotox: inactive

What do the screens show for `CCOC(=O)c1c(S(=O)(=O)Nc2ccccn2)c(C)n(C)c1C`?
TDP1 cell CPT: 11.3%; HT1080NT lethal: 9.2%; KB-3-1 tox: inactive; DT40 TDP1 no CPT: 11.9%; HT1080 IDH1KD tx: 10.5%; KB-V1 cytotox: inactive

How did Clc1cccc(Cc2c(C3CCCCC3)nc3ccc(Br)cn23)c1 do in these assays?
TDP1 cell CPT: 23.1µM*; HT1080NT lethal: inconclusive; KB-3-1 tox: inactive; DT40 TDP1 no CPT: inconclusive; HT1080 IDH1KD tx: inconclusive; KB-V1 cytotox: inactive

Results for Cc1ccc(S(=O)(=O)Nc2ccc(SC(F)F)cc2)c(C)c1 ?
TDP1 cell CPT: inconclusive; HT1080NT lethal: -1.3%; KB-3-1 tox: inactive; DT40 TDP1 no CPT: inconclusive; HT1080 IDH1KD tx: -11.0%; KB-V1 cytotox: 16.4µM*

How did COc1ccc(C(=O)OC2CC3CC[C@H](C2)N3C(C)=O)cc1OC (some centres not stated) do in these assays?
TDP1 cell CPT: 3.5%[9.04 µM]; DT40 TDP1 no CPT: -4.6%[9.04 µM]

Results for O=C(Cc1ccccc1)N/N=C/c1ccc2cccc(O)c2n1 ?
TDP1 cell CPT: 2.06µM*; HT1080NT lethal: -28.5%; KB-3-1 tox: inactive; DT40 TDP1 no CPT: 2.59µM*; HT1080 IDH1KD tx: inconclusive; KB-V1 cytotox: inconclusive

What do the screens show for `N#CCC1c2ccccc2CCN1C(=O)Nc1cccc(Cl)c1` (configuration not stated)?
TDP1 cell CPT: inconclusive; HT1080NT lethal: -14.0%; KB-3-1 tox: inactive; DT40 TDP1 no CPT: inconclusive; HT1080 IDH1KD tx: inconclusive; KB-V1 cytotox: 16.4µM*

What do the screens show for `O=C(CSc1ccc(-c2ccncc2)nn1)c1ccc(Cl)cc1`?
TDP1 cell CPT: -23.1%; HT1080NT lethal: 16.4%; KB-3-1 tox: inactive; DT40 TDP1 no CPT: -19.2%; HT1080 IDH1KD tx: 17.7%; KB-V1 cytotox: inconclusive

How did COc1ccc(-c2ccc(CN3C(C(C)C)C(=O)N(Cc4cn(Cc5ccco5)nn4)CCS3(=O)=O)cc2)cc1 (configuration not stated) do in these assays?
TDP1 cell CPT: inconclusive; HT1080NT lethal: -14.4%; KB-3-1 tox: inactive; DT40 TDP1 no CPT: 20.6µM*; HT1080 IDH1KD tx: -29.1%; KB-V1 cytotox: inactive

High-throughput results from PubChem.
